High-throughput results (PubChem BioAssay)
An excerpt weighted towards active compounds, which were near 7.6% of everything screened.
p53 reactivation – restores transcriptional activity of mutant p53; 320,000 tested, 0.063% active; Potency, µM (doses to about 92.2 µM), for the others: top-dose activity change, positive = activation, actives largely listed as activators; H1299 p53-A138V BP100-luciferase reporter, luminescence, 24 h; AID 504706; note: potency is the fitted concentration of half-maximal effect; % of control where 0% means no effect; nearly all actives have a fitted effect of over 45% in size
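p53-null H1299 cells stably carrying temperature-sensitive p53-A138V and a BP100-luciferase reporter were pinned with compounds (4-point, 1:5 series) and held 24 hrs at 37 deg C. Luminescence was read 10 min after detection reagent.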
ELG1 repair inh – inhibitors of ELG1-dependent DNA repair in HEK293T cells; Potency, µM (highest dose often 46.1 µM), for inactives: top-dose activity change, negative = inhibition, actives largely listed as inhibitors; 330,000 tested, 2.3% active; HEK293T ELG1-luciferase reporter, luminescence, 16 h; DNA damage induced by 5-fluorouridine; note: potency is the fitted concentration of half-maximal effect; % is set by controls: 0 for no effect and ±100 for the full control effect; nearly all actives have a fitted effect of over 55% in size
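Reporter activity after DNA damage by 5-fluorouridine is monitored. Compound-treated cells incubate 16 hr at 37 °C, then ONE-Glo is added for 30 min before luminescence reading.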
Giardia kill – Giardia lamblia killing; Giardia lamblia trophozoite viability; activity change, % at 7.66 µM, hits read low; 340,000 tested, 0.15% active; AID 540267; in the data active = activity change below about -80%; inconclusive = between about -30% and that limit;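 note: parasites exposed to compound for two days anaerobically before the ATP read; % is set by controls: 0 for no effect and ±100 for the full control effect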
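Luminescence from cellular ATP indicates surviving trophozoites (100 cells/well) following 48 hrs anaerobic compound treatment at 37 deg C; signal develops 15-30 min at room temperature.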
RORgamma inh – blocks mouse ROR gamma transcriptional activity; 310,000 tested, 5.4% active; Potency, µM (top dose mostly 53.6 µM), inactives show at the highest dose activity change, negative = inhibition, most hits filed as inhibitors; P51450; Drosophila S2 Gal4-RORgamma UAS-luciferase reporter, 20 h; note: potency is the fitted concentration of half-maximal effect; % is set by controls: 0 for no effect and ±100 for the full control effect; nearly all actives have a fitted effect of over 60% in size
Target sequence (P51450 whole entry, looked up, the tested form may be a part): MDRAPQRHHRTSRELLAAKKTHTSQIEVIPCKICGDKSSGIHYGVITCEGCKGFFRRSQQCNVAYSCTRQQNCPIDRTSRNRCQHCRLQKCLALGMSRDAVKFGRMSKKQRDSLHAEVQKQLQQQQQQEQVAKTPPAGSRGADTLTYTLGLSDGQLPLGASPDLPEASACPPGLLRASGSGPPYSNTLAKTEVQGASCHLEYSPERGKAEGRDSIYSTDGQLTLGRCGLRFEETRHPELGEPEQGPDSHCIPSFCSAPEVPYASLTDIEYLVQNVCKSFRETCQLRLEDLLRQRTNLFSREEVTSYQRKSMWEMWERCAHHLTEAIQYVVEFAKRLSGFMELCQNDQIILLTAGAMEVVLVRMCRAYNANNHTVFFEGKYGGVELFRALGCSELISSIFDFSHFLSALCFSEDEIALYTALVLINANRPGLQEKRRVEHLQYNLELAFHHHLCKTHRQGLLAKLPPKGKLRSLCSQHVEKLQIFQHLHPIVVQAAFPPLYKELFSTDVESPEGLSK
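A Gal4/UAS one-hybrid system in insect cells: metallothionein-promoter Gal4–ROR gamma fusion plus Photinus luciferase reporter. Copper sulfate 700 uM final, 20 hr ambient incubation, luminescent detection after 10 min with reagent.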
Gal4-VP16 FLuc – counter-screen for ROR gamma inhibitors: Gal4-VP16 reporter | Drosophila S2 Gal4-VP16 UAS-luciferase, luminescence, 20 h | Potency, µM (top dose mostly 53.6 µM), inactives show at the top dose activity, negative = inhibition, most hits filed as inhibitors | 310,000 tested, 3.5% active | AID 2546;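 note: Gal4-VP16 expression switched on by copper sulfate through the metallothionein promoter; potency is the fitted concentration of half-maximal effect; % is set by controls: 0 for no effect and ±100 for the full control effect; nearly all actives have a fitted effect of over 50% in size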
BRCA1 expr up – increases BRCA1 expression. MCF7-BRCA1-FFLuc reporter, luminescence, 48 h; response scale: scaled: vehicle 0%, 10 µM genistein 100%. 380,000 tested, 1.1% active. Potency, µM (top dose mostly 46.1 µM), without a hit: at the top dose activation, usual class: activators. AID 624202; note: potency is the fitted concentration of half-maximal effect; nearly all actives have a fitted effect of over 80% in size
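MCF7-BRCA1-FFLuc, 2000 cells/well; 2 h attach, 37 °C/5% CO2; compound 48 h; luciferase substrate 15 min; luminescence end-point. Norm. to genistein 10 microM max activation and DMSO; concentration-response curves fitted.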
* = called active by the depositor; ? = inconclusive; · = not tested or not shown; [ ] = remark or other dose. Unless noted, calls come from the whole dose curve; as a rule, active = well fitted curve in the direction sought with a large enough effect; inconclusive = small, poorly fitted or top-dose-only effect, or another doubt; inactive = no such curve, though single readings can be large; an effect the other way counts as inactive or inconclusive.

SMILES	p53 reactivation	ELG1 repair inh	Giardia kill	RORgamma inh	Gal4-VP16 FLuc	BRCA1 expr up
Cc1ccc(S(=O)(=O)NNC2=NS(=O)(=O)c3ccccc32)c(C)c1	0%	6%	-3	10µM*	-28%	-8%
CCc1nc2sc3c(c2c(=S)[nH]1)CC(C)(C)OC3	-6%	11%	21	2µM*	6.3µM*	-1%
COC(=O)c1nn(-c2ccc3c(c2)CCN3C(C)=O)cc1O	-8%	-19%	-87*	7.1µM*	8.9µM*	-100%
Cc1ccc(/C=N/N=C/c2ccc(C)s2)s1	?	?	6	7.9µM*	-24%	?
c1ccc(-n2nnc(-c3cccnc3)n2)cc1	?	?	-1	-10%	-5%	7.9µM*
CC/C(Cc1ccccc1)=N\NC(=O)c1cc(C)oc1C	?	13%	-18	-24%	-7%	-30%
COc1cc(OC)cc(C(=O)Nc2cccc3cccnc23)c1	16%	-22%	-2	8%	1%	2%
C(/C=C/C=C/Nc1ccccc1)=Nc1ccccc1	2%	4%	8	-3%	0%	7%
O=C(N/N=C/c1c(Cl)[nH]c2ccccc12)c1ccc2c(c1)OCCO2	7%	?	-28	-1%	-5%	50%
Cc1cccc(NN=C2c3ccccc3-c3ccccc32)c1	7%	?	-15	16%	12%	-56%
COc1ccc2nc(C)cc(SCC(=O)N/N=C/c3ccc(O)cc3O)c2c1	12%	?	6	18µM*	?	-98%
CC(C)(C)OC(=O)NCCCCCNC(=O)c1nc[nH]c1C(=O)NCc1ccc(CNC(=O)OC(C)(C)C)cc1	1%	6.5µM*	-18	·	·	-76%
CCOC(=O)CC(=O)Nc1ccccc1C(=O)O	0%	?	23	15%	-4%	26%
COc1ccc2c(=O)c(-c3ccc(C)cc3)c(-c3ccccc3)oc2c1	-1%	?	?	·	·	10%
O=Nc1ccc(O)c2ncccc12	-14%	?	-26	1.6µM*	5.6µM*	-72%
CCOC(=O)C1(CCCc2ccccc2)CCN(C(=O)CN2CCOC2=O)CC1	2%	-3%	-21	1%	?	-5%
Cc1ccc(/C(N)=N/OC(=O)c2ccc3c(c2)OCO3)cc1	?	?	-3	?	?	?
CC(=O)Nc1ccc(S(=O)(=O)N2CCN(C)CC2)cc1	2%	4%	-3	-30%	-1%	4%
O=C(NC(=S)Nc1ccc(O)cc1)c1cncc(Br)c1	·	·	-18	·	·	50%
CCOC(=O)C(C#N)C(=N)C1C(=O)OC2CCCCC21 (stereo not drawn)	·	·	·	·	·	-11%
O=C(CN1CCN(S(=O)(=O)c2ccc(Br)s2)CC1)N1CCc2ccccc21	·	·	·	·	·	19%
CCN(CC)S(=O)(=O)c1cccc(-c2nnc(SC(C)C(=O)NCCC3=CCCCC3)o2)c1 (stereo not drawn)	1%	23µM*	9	-25%	2%	-47%
OCC1OC([S-])[C@H](O)C(O)C1O.[Au+] (stereo partly drawn)	·	·	·	-9%	6.3µM*	·
CC(C)(C)NC(=O)CCN(/N=C/c1ccc([N+](=O)[O-])o1)C1=NS(=O)(=O)c2ccccc21	24%	?	-92*	-17%	-21%	-95%
O=C(NCCC1=CCCCC1)c1cnc2n(c1=O)CCS2	?	?	2	33%	-13%	8.9µM*
SMILES	p53 reactivation	ELG1 repair inh	Giardia kill	RORgamma inh	Gal4-VP16 FLuc	BRCA1 expr up
COc1ccc(C(=O)Nc2ccc3oc(Cc4ccc(Cl)cc4)nc3c2)cc1OC	3%	21µM*	-21	7%	4%	-25%
CCC(C)c1ccc(C(C)NC(=S)NCc2ccc(F)cc2)cc1 (stereo not drawn)	-4%	2%	-9	2.8µM*	5µM*	-57%
CCOC(=O)c1c(-c2ccc(OC)cc2)csc1NC(=O)CCN1CCOCC1	-3%	?	24	-27%	-24%	15%
O=C(CSc1nnc(-c2ccncc2)o1)Nc1cccc(F)c1	22%	?	-1	·	·	?
O=C1CCC(=O)N1c1ccc(CSc2nnnn2C2CCCCC2)cc1	4%	0%	11	27%	-14%	3%
O=[N+]([O-])c1ccc(Sc2cccc[n+]2[O-])c2nonc12	-15%	?	-2	1µM*	1µM*	-92%
Cc1ccc(/C=N/Nc2cn[nH]c(=O)n2)o1	0%	15%	-4	?	-8%	28%
COC(=O)CCCC(=O)NC1CC(C)(C)Cc2c1cnn2-c1ccc(C)cc1 (stereo not drawn)	·	0%	-15	?	1%	-41%
Cc1ccc(S(=O)(=O)N(C(=O)c2ccncc2)c2ccc(OC(=O)c3ccncc3)c3ccccc23)c(C)c1	-17%	?	11	?	?	-62%
Cn1c2ccccc2c(=O)c2ccc(C#CC3(N)CCCCC3)cc21	·	?	6	-37%	-11%	5.6µM*
O=C(CCCc1ccccc1)Nc1cccc([N+](=O)[O-])c1	16%	?	-15	-12%[1.91 µM]	3%	13µM*
COc1cc(NC(=S)NCc2ccco2)cc(OC)c1OC	-47%	-5%	-7	11µM*	20µM*	-31%
Cc1[nH]c2ccccc2c1C=NNC(=O)c1cc(-c2cccnc2)nc2ccccc12	-5%	16µM*	25	·	·	-19%
COC(=O)C1=C(C(=O)OC)SC2(S1)C(C(=O)OC)=C(C(=O)OC)SC1=C2c2cc(C)ccc2NC1(C)C	3%	-3%	-3	4.5µM*	?	-57%
CC(=O)N(c1nnc(-c2ccc(C)cc2)s1)C1CCCC1	·	?	15	·	·	11µM*
N#CC(C#N)=C1C=CC=CN1/C(=C\c1ccccc1Cl)C(=O)c1ccccc1	-20%	?	14	6.3µM*	3.2µM*	-92%
CC(=O)c1ccc(OCCCC(=O)Nc2ccc(Cl)c(S(=O)(=O)N3CCOCC3)c2)cc1	·	·	2	·	·	-22%
O=C1CC(NCc2ccco2)C(=O)N1CCc1ccccc1 (stereo not drawn)	7%	12%	8	9%	-5%	0%
O=C(Nc1ccccc1)c1cc(C2CCCCN2S(=O)(=O)c2cccs2)on1 (stereo not drawn)	·	·	·	·	·	90%
CSc1ccccc1-c1cnc2cccnn12	·	·	·	·	·	13%
